RGS12 GoLoco inh: inhibitors of human Gai1-RGS12 GoLoco interaction (red fluorophore) | Potency, µM (top dose mostly 61.6 µM), inactives show at the top dose activity, negative = inhibition, actives largely listed as inhibitors | Gai1:RGS12 GoLoco peptide FP, rhodamine, 10 min | hit rate 0.44% among 230,000 | P63096; active = well fitted inhibition curve with a large enough effect, not every such curve was filed as active; inactive = no such curve, though single readings can be large or run the other way; also: potency is read from the fitted curve at half-maximal effect; nearly all actives have a fitted effect of over 30% in size
Target sequence (P63096 whole entry, looked up): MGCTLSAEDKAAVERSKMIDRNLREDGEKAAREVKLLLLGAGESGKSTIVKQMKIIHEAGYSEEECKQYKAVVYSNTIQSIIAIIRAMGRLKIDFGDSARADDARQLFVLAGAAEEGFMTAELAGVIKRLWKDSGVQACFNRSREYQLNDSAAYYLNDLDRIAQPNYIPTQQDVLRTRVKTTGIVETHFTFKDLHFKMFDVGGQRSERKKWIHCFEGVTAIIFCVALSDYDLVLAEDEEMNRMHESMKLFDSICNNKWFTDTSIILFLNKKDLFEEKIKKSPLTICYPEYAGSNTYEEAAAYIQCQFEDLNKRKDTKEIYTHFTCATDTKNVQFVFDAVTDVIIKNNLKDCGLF
ALDH1A1 inh: ALDH1A1 (human) enzyme inhibition. P00352. Purified ALDH1A1, NADH fluorescence, propionaldehyde substrate. Potency, µM (top dose mostly 75.3 µM), inactives show top-dose activity, negative = inhibition, actives largely listed as inhibitors. hit rate 7.3% among 220,000;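 also: potency is read from the fitted curve at half-maximal effect; plate controls were no enzyme wells and a reference inhibitor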
Sfp PPTase inh: inhibitors of Bacillus subtilis Sfp phosphopantetheinyl transferase. Q9F4F7. Biochemical Sfp PPTase activity, qHTS. Potency, µM, for the others: largest response in the series, negative = inhibition, actives largely listed as inhibitors. hit rate 3.5% among 310,000; active = well fitted curve in the direction sought with a large enough effect; inconclusive = small, poorly fitted or top-dose-only effect, or another doubt; inactive = no such curve, though single readings can be large; an effect the other way counts as inactive or inconclusive;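 also: the enzyme is Sfp with the accession as filed and its product quenches rhodamine fluorescence; potency is read from the fitted curve at half-maximal effect; 0% = enzyme reaction without inhibitor and -100% = no enzyme wells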
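Sfp 15 nM + cpd, 15 min RT; start w/ rhodamine-CoA 5 uM, BHQ-2-YbbR 12.5 uM (final); 50 mM Hepes pH 7.6, 10 mM MgCl2, 0.01% NP-40, 0.01% BSA; read 525/598 nm at 0 and 30 min.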
JMJD2E inh: inhibitors of human JMJD2E histone demethylase. B2RXH2. JMJD2E catalytic domain, FDH-coupled NADH fluorescence (FDH is formaldehyde dehydrogenase). Potency, µM (top dose mostly 57.1 µM), without a hit: at the top dose activity change, negative = inhibition, hits mostly inhibitors. hit rate 1.6% among 230,000. AID 2147;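 also: potency is read from the fitted curve at half-maximal effect; 0% = wells with enzyme and -100% = buffer wells without enzyme; nearly all actives have a fitted effect of over 50% in size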
Target sequence (B2RXH2 1-337 limits assumed): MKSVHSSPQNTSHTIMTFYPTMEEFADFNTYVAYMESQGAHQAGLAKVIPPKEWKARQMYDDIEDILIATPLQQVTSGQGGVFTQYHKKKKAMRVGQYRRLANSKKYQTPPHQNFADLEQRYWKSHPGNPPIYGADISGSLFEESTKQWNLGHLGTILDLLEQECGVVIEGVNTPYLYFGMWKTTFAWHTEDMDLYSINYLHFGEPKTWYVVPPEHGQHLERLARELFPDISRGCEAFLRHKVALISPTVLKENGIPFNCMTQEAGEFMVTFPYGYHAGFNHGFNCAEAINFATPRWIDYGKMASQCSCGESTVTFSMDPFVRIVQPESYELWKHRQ
NPSR antag: blocks cAMP signaling of the human neuropeptide S receptor | Q6W5P4 | CHO-NPSR cells, cAMP TR-FRET, antagonist mode | Potency, µM (top dose mostly 38.3 µM), for inactives: at the highest dose activity change, negative = inhibition, usual class: inhibitors | hit rate 1% among 220,000; active = well fitted curve in the direction sought with a large enough effect; inconclusive = small, poorly fitted or top-dose-only effect, or another doubt; inactive = no such curve, though single readings can be large; an effect the other way counts as inactive or inconclusive; also: potency is read from the fitted curve at half-maximal effect; nearly all actives have a fitted effect of over 50% in size
Coupling enz: counter-screen for Giardia aldolase inhibitors: coupling enzyme system; coupling enzyme system counterscreen, AmpLite Red fluorescence; activity change, negative = inhibition, % at 58.2 µM, hits read low; hit rate 0.67% among 290,000; in the data active = activity change below about -30%
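Final compound at 57.5 uM, incubated 10 min at RT with coupling enzyme reagent (glyceraldehyde-3-phosphate), then 20 min with substrate and AmpLite Red detection. Fluorescence read at 525/598 nm; tests interference with the coupling assay, not aldolase inhibition.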
Active calls of the source: *; ? = inconclusive; . = no result shown; [ ] = remark or other dose. Shown are actives, neighbours in structure and some others; about 8.5% of the full set was active somewhere. Unless noted, calls follow the shape of the dose curve; as a rule, active = well fitted inhibition curve with a large enough effect (not every such curve was filed as active); inconclusive = small, poorly fitted or top-dose-only effect, or another doubt; inactive = no such curve, though single readings can be large or run the other way. Unless noted, % is scaled to controls: 0 for no effect and ±100 for the full control effect.

SMILES	RGS12 GoLoco inh	ALDH1A1 inh	Sfp PPTase inh	JMJD2E inh	NPSR antag	Coupling enz
COc1ccc(C(=O)c2no[n+]([O-])c2C(=O)c2ccc(OC)cc2)cc1	-8%	1µM*	-13%	0%	-12%[46.1 µM]	-1
CC(C)(C)OC(=O)COc1cc(O)c2c(=O)cc(-c3ccccc3)oc2c1	.	-4%	6%	-14%	-28%[46.1 µM]	1
O=C(NNc1cc(C(F)(F)F)ccc1Cl)c1ccc(=O)[nH]c1	.	.	56µM*	.	.	1
CC(C)c1ccc(C2NC(=S)NC3=C2C(=O)CCC3)cc1 (configuration not stated)	-3%	4µM*	18%	12%	-4%	0
CCCn1ncc2c(Nc3ccc(C)c(C)c3)ncnc21	.	.	10%	.	.	-5
C(=N\n1cnnc1)/c1cccc(Oc2ccccc2)c1	2%	6%	5%	-1%	-6%[46.1 µM]	-2
COCCNC(=O)c1ccccc1NC(=O)c1ccccc1SC	-20%	?	56µM*	-1%	4%	1
OCc1nc2ccccc2n1CC(O)Cn1ccc2ccccc21 (configuration not stated)	-1%	22µM*	-14%	-13%	16%[46.1 µM]	2
S=c1nc(-c2ccco2)[nH][nH]1	-22%	25µM*	28µM*	?	-19%[46.1 µM]	1
O=C(NNc1ccccc1[N+](=O)[O-])Nc1ccc(Cl)c(Cl)c1	18%	?	-20%	-29%	-59%	1
CNNC(=S)Nc1cccc(C(F)(F)F)c1	-14%	-1%	-5%	5%	-13%	-2
Cc1nc2ccc(Cl)cc2nc1C	0%	.	10%	-5%	10%	0
CCN1C(=O)[C@@H]2[C@H](C1=O)[C@@H]1C[C@H]3C(=O)N(CC)C(=O)[C@H]3[C@@H]3C1=C(C(=O)N1C(=O)OC(=NCC4CC4)[C@]31C)[C@@H]2C	3%	.	8%	7%	21%	3
CC1(C)CC(=O)C(C(N)=NC(=O)c2ccccc2)=C(O)C1	-1%	10µM*	23%	-3%	-37%	-2
CCCc1nc2oc(C(=O)c3ccccc3)c(N)c2c2c1COC(C)(C)C2	-11%	10µM*	15%	?	-19%[46.1 µM]	1
CCNC(=S)N=Nc1c(O)n(Cc2ccc(Cl)cc2)c2ccccc12	-3%	3.5µM*	?	3%	-11%	1
O=C1c2ccccc2C(=O)N1CCN1CCc2ccccc21	1%	?	9%	-4%	-17%[46.1 µM]	-2
CN1C(=O)C(CCC(=O)O)NC1=S (configuration not stated)	-10%	.	5%	-8%	?	0
O=S(=O)(Nc1cc(F)ccc1F)c1cccc2nonc12	.	.	7%	.	.	-3
O=c1cc[nH]c(=O)[nH]1	.	.	21%	.	.	.
NC(N)=NCC(O)CN(c1ccccc1)c1ccccc1 (configuration not stated)	12%	-4%	-4%	-5%	14%	0
COC(=O)c1sccc1NC(=O)CN(C)NS(=O)(=O)c1ccc(Cl)cc1	1%	2.5µM*	16%	1%	0%[46.1 µM]	0
CC/C(=N/Nc1ccccc1C)c1cnnc(SC)n1	-4%	7.9µM*	?	-27%	-44%	-2
O=C1C(C2=NC(c3ccccn3)C3C(=O)N(c4ccccc4)C(=O)C23)=C(O)c2ccccc21 (configuration not stated)	7%	.	1%	11%	3%	-1
CCN(CC)c1ccc(N)cc1	167%	3.2µM*	.	.	.	.
SMILES	RGS12 GoLoco inh	ALDH1A1 inh	Sfp PPTase inh	JMJD2E inh	NPSR antag	Coupling enz
O=[N+]([O-])c1cc(F)c(N2CCCCC2)cc1N1CCOCC1	.	6%	-4%	3%	-11%[46.1 µM]	3
CCOC(=O)C1=C(c2ccccc2)NC(=O)NC1c1ccc(OC)cc1OC (configuration not stated)	.	.	10%	.	.	-4
O=C(Nc1nc(-c2ccncc2)cs1)c1ccco1	36%	-7%	-27%	-12%	10%[7.67 µM]	-1
CCOC(=O)c1ccc(N=Cc2c(O)c3ccccc3oc2=O)cc1	.	.	12%	.	.	-5
Cc1cc(C(=O)CCl)c(C)n1Cc1ccco1	25%	0.1µM*	-24%	-13%	-36%	-1
COc1ccc(Cl)cc1N1C(=O)CC(Sc2ccccc2N)C1=O (configuration not stated)	20%	.	1%	4%	-24%	1
COc1ccc(CNC(=O)CCCOc2cc(=O)n(C)c3ccccc23)cc1	10%	8%	7%	-1%	-4%[46.1 µM]	2
O=C(CCN1CCCCC1)c1ccc2c(c1)OCCO2	-9%	0.1µM*	-14%	-4%	3%[46.1 µM]	4
COc1ccc(S(=O)(=O)Nc2ccc(N3CCOCC3)cc2)cc1Br	-9%	?	4%	-6%	-13%[46.1 µM]	2
CC(=O)N[C@@H](C)c1nc2ccccc2n1CCCN1CCN(c2nc(-c3ccc(C)cc3)cs2)CC1	.	.	-15%	.	.	0
CC(=O)c1ccc(OCCOc2ccc([N+](=O)[O-])cc2)cc1	.	.	0%	.	.	-4
Cc1ccc(O)c(C(=O)c2cnn(C(=O)COc3ccc(Cl)cc3)c2)c1	27%	1.8µM*	-3%	6%	0%	2
O=C(/C=C/c1ccc(Br)o1)NCCCN1CCOCC1	-34%	2µM*	18µM*	?	5%	-7
Cc1ccc(-c2noc(CCC(=O)NCc3ccco3)n2)cc1	27%	?	56µM*	-2%	-14%[46.1 µM]	5
CCN(CC)C(=O)CN1CCN(Cc2ccc3c(c2)OCO3)CC1	.	.	79µM*	.	.	8
O=C(Nc1nc2ccc(SC(F)F)cc2s1)c1ccc(NS(=O)(=O)c2ccc(F)c(F)c2)cc1	6%	?	-5%	?	13µM*	-1
CCCn1c(O)c(N=NC(=O)c2cccnc2)c2cc(Br)ccc21	16%	1.1µM*	10%	?	9%	-9
O=C(COC(=O)Cn1cnc2ccccc2c1=O)Nc1ccccc1Sc1ccc(Cl)cc1	-1%	-1%	16%	1%	9%	-5
COc1ccc(CNc2ncc(-c3cccc([N+](=O)[O-])c3)n2C)c(OC)c1OC	.	.	-13%	.	.	-2

High-throughput results deposited in PubChem BioAssay by National Center for Advancing Translational Sciences (NCATS).
